Shown are actives, neighbours in structure and some others; about 7.7% of the full set was active somewhere.
RE007 growth inh: less growth of the S. pombe RE007 Vpr strain. Potency, µM (top dose mostly 92.2 µM), for inactives: at the top dose activity change, negative = less growth, usual class: inhibitors. S. pombe RE007 Vpr strain, BacTiter-Glo ATP luminescence, 24 h. 360,000 tested, 0.21% active; active means well fitted falling curve with a large enough effect; inconclusive means small, poorly fitted or top-dose-only effect; inactive means no such curve, though single readings can be large or run the other way; further: potency means the concentration at half of the fitted maximal effect; nearly all actives have a fitted effect of over 50% in size
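Fission yeast strain RE007, carrying one chromosomally integrated HIV-1 vpr copy, was seeded at OD 0.01 in PMG+AL medium with 23 nL pinned compound. After 24 h at 30 °C and 99% humidity, viability was read by BacTiter-Glo luminescence.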
Giardia FBPA inh-1: Giardia lamblia aldolase inhibition | Potency, µM (doses to about 59.6 µM), for the others: at the top dose activity, negative = inhibition, actives largely listed as inhibitors | 290,000 tested, 0.71% active | purified Giardia FBPA | AID 2451; further: potency means the concentration at half of the fitted maximal effect; nearly all actives have a fitted effect of over 55% in size
Target sequence (A8B2U2 whole entry, looked up): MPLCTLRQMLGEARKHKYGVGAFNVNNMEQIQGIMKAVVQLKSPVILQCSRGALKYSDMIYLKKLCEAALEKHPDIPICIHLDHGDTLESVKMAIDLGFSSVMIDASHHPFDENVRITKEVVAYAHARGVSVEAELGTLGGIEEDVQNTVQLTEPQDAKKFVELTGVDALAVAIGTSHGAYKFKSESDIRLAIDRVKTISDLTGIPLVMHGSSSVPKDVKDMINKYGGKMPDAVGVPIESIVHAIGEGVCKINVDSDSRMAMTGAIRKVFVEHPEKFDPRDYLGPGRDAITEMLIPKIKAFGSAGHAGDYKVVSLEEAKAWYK
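40 nM FBPA preincubated 10 min at RT with compound (up to 57.5 uM final), then substrate plus GAPDH/TPI/NAD/arsenate coupling and diaphorase/resazurin added. Fluorescence read after 20 min at RT, 525/598 nm.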
TbPYK inhibitor: blocks Trypanosoma brucei pyruvate kinase. 410,000 tested, 0.12% active. Potency, µM (series often up to 76.8 µM), for inactives: at the top dose activity, negative = inhibition, most hits filed as inhibitors. TbPYK enzyme, Kinase-Glo Plus ATP luminescence, 45 min. Q57TT1; further: potency means the concentration at half of the fitted maximal effect; nearly all actives have a fitted effect of over 50% in size
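Quantitative HTS: titrated library compounds versus trypanosomal pyruvate kinase in TEA buffer (pH 7.2) containing KCl, MgCl2, BSA and Tween-20. Reactions were initiated with ADP, 130 uM final. Kinase-Glo Plus luminescence was read after 45 min at RT.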
Sm TGR inh: S. mansoni TGR enzyme inhibition. Q962Y6. purified TGR, DTNB reduction, TNB absorbance 405 nm. Potency, µM (doses to about 114 µM), for the others: top-dose activity change, negative = inhibition, actives largely listed as inhibitors. 360,000 tested, 3% active; further: potency means the concentration at half of the fitted maximal effect; nearly all actives have a fitted effect of over 60% in size
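TGR 20 nM + NADPH 100 uM (dispensed conc.), cpd preinc 15 min RT; start with NADPH (500 uM addition) then DTNB (15 mM addition). Kinetic TNB absorbance, 405 nm filter. Four-parameter Hill fit across titration.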
FMDV antiviral: foot and mouth disease virus antiviral activity. FMDV antiviral cell-based qHTS. Potency, µM (titrated, usually from 57.9 µM), for inactives: at the top dose activity change, negative = inhibition, actives largely listed as inhibitors. 410,000 tested, 1.2% active. AID 1159524; calls by dose curve; tested in HEK293T cells; further: read-out not given here; potency means the concentration at half of the fitted maximal effect; nearly all actives have a fitted effect of over 45% in size
HCMV inh: inhibitors of human cytomegalovirus; HFF cells, HCMV-luciferase reporter, 72 h; stronger effect = lower value; activity change, negative = inhibition, % at 57.5 µM; 410,000 tested, 4.5% active; AID 1259415; in the data active means activity change below about -60%; inconclusive means no clear call, values can overlap the other calls; inactive means above about -39%
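Cell-based, HFFs, 1000 cells/well, 16 h 37C; cpds in DMSO + HCMV-luc, MOI 1 PFU/cell; 72 h 37C; OneGlo luminescence after 5 min RT; norm. to buffer vs Salinomycin 10uM.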
Giardia growth: Giardia lamblia growth inhibition; 1,500 tested, 5% active; AID 2785; Potency, µM (titrated, usually from 57.5 µM), inactives show at the top dose activity change, negative = inhibition, actives largely listed as inhibitors; shares compounds with Giardia FBPA inh-1; Giardia lamblia trophozoite growth inhibition;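 further: potency means the concentration at half of the fitted maximal effect; trophozoites exposed to compound for 48 h at 37 °C; nearly all actives have a fitted effect of over 70% in size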
Mammal cell tox: mammalian cytotoxicity of Giardia aldolase inhibitor hits | shares compounds with Giardia FBPA inh-1 | mammalian cell viability counter-screen, qHTS | Potency, µM (titrated, usually from 57.5 µM), inactives show at the highest dose viability change, negative = toxicity, most hits filed as inhibitors | 1,500 tested, 4% active | AID 2786;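 further: Chinese hamster ovary cells used as mammalian cytotoxicity surrogate; viability measured as cellular ATP by luminescence; potency means the concentration at half of the fitted maximal effect; compound exposure lasted 48 h before reading; nearly all actives have a fitted effect of over 60% in size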
Giardia FBPA inh-2: confirmation of Giardia fructose-bisphosphate aldolase inhibitors; shares compounds with Giardia FBPA inh-1; purified Giardia aldolase enzyme activity, qHTS; Potency, µM (series often up to 57.5 µM), for inactives: top-dose activity change, negative = inhibition, hits mostly inhibitors; 1,500 tested, 5% active; AID 2787; further: potency means the concentration at half of the fitted maximal effect; nearly all actives have a fitted effect of over 45% in size
Rabbit aldolase: blocks rabbit muscle aldolase in Giardia aldolase selectivity test | Potency, µM (top dose mostly 57.5 µM), inactives show top-dose activity, negative = inhibition, actives largely listed as inhibitors | Rabbit muscle FBPA enzyme inhibition, selectivity counter-screen | AID 2794 | 1,500 tested, 4% active | shares compounds with Giardia FBPA inh-1; further: potency means the concentration at half of the fitted maximal effect; nearly all actives have a fitted effect of over 60% in size
Target sequence (P00883 whole entry, looked up): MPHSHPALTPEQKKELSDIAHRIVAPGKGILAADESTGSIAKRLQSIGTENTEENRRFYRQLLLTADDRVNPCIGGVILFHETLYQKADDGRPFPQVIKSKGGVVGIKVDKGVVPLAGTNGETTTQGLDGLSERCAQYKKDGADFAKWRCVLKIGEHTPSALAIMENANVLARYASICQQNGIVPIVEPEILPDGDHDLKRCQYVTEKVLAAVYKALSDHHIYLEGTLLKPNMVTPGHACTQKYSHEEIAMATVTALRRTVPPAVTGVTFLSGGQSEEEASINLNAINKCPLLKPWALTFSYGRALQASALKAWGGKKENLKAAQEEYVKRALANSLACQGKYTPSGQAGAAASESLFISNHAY
GAPDH coupling: GAPDH inhibition flagged for Giardia aldolase hits; Potency, µM (series often up to 57.5 µM), for inactives: top-dose activity change, negative = inhibition, usual class: inhibitors; GAPDH coupling enzyme counterscreen, biochemical, qHTS; 1,500 tested, 6% active; AID 2795; shares compounds with Giardia FBPA inh-1; further: potency means the concentration at half of the fitted maximal effect; nearly all actives have a fitted effect of over 55% in size
* marks the source's active call; other numbers are inactive results; ? = inconclusive; . = not tested or not shown; ! = not active in a repeat; [ ] = another dose, or the depositor's remark. Unless noted, the call rests on the fitted dose curve; in most records, active means well fitted curve in the direction sought with a large enough effect; inconclusive means small, poorly fitted or top-dose-only effect, or another doubt; inactive means no such curve, though single readings can be large; an effect the other way counts as inactive or inconclusive. On the % scale 0 is the no-effect control and ±100 the full control effect.

SMILES	RE007 growth inh	Giardia FBPA inh-1	TbPYK inhibitor	Sm TGR inh	FMDV antiviral	HCMV inh	Giardia growth	Mammal cell tox	Giardia FBPA inh-2	Rabbit aldolase	GAPDH coupling
CCNC(=S)NS(=O)(=O)c1ccc(Cl)cc1	12%	7.1µM*	1%	-17%	-24%	-8	25%	-3%	5%	1%	10%
COc1ccc(CN2CCNCC2)c(OC)c1OC	-5%[18.4 µM]	22µM*!	-12%	?	0%	?	-4%[10.4 µM]	4%	-1%	1%	19%
CCCNC(=O)c1nnc2n1CCN(C(=O)c1ccc3sccc3c1)C2	.	.	.	.	.	-8	.	.	.	.	.
CC(C)C[C@H]1COc2cccc(NCCO)c2S(=O)(=O)N1	.	.	.	.	.	-7	.	.	.	.	.
O=S(=O)(NCc1ccccn1)C(F)(F)F	5%	2.8µM*	0%	-11%	0%	6	2%[10.4 µM]	1%	10%	6%	11%
O=C1/C(=C/c2cccs2)N=C(c2cccs2)N1Nc1ccccc1	50%	-2%	0%	2%	-8%	?	.	.	.	.	.
C/C(=C\c1ccco1)CN1CCOc2ccc(C(C)(O)COc3ccccc3)cc2C1 (stereo not given)	.	.	.	.	-8%	.	.	.	.	.	.
CN(C)c1ccc(N/C=C/C(=O)C(C)(C)C)cc1	0%	14µM*	-18%	-25%	40%	27	?	-17%	-49%	?	-21%
COc1ccc(OC)c(CN(CC(F)(F)F)S(=O)(=O)c2ccccc2Br)c1	.	.	.	.	.	-30	.	.	.	.	.
Brc1ccccc1OCCN1CCOCC1	5%	28µM*	17%	-1%	5%	25	31%	0%	1%	-7%	7%
Cc1ccc(S(=O)(=O)Nc2cccnc2Oc2ccc(Cl)cc2)cc1	14%	-18%	0%	11%	-17%	14	.	.	.	.	.
CC(=O)/C(=N\Nc1ccc(C)cc1)Sc1nncn1C	6%	3.5µM*	?	-13%	18%	14	-5%[38.3 µM]	-1%	-2%	-2%	-21%
C[N+](C)(C)CC(O)CC(=O)[O-] (stereo not given)	.	.	.	.	-3%	.	.	.	.	.	.
CCNC(=S)NS(=O)(=O)c1ccccc1	15%	7.9µM*	-1%	-3%	7%	-22	-16%	12%	1%	10%	14%
CCOc1ccc(C(c2nnnn2C(C)(C)C)N2CCN(C(=O)c3ccco3)CC2)cc1 (stereo not given)	12%	.	1%	-13%	7%	-19	.	.	.	.	.
COc1cc(CN2CCC(C(=O)NCC(C)(C)CN(C)C)CC2)ccc1OCc1ccccc1	-10%	22µM*	12%	4%	14%	-94*	?	-20%	9%	6%	11%
O=C1c2[nH]nc(-c3ccccc3O)c2C(c2cccc(OCc3ccccc3)c2)N1CCCO (stereo not given)	.	.	2%	6%	0%	5	.	.	.	.	.
COC(=O)c1ccc(COc2cc(O)c3c(c2)OC(C)(C)CC3=O)cc1	-9%	1%	-7%	2%	-21%	-8	.	.	.	.	.
CCC[C@H]1[C@@H](NS(=O)(=O)c2ccc(Br)cc2)CC[C@@]23CCCN2C(=O)CCC[C@@H]13	.	.	.	.	.	29	.	.	.	.	.
Cc1cc(=O)n(CC(=O)Nc2ccc(Cl)c(Cl)c2)c(-n2nc(C)cc2C)n1	.	.	-6%[15.4 µM]	1%	-5%	0	.	.	.	.	.
C/C(=N\NC(N)=S)c1ccc2c(c1)OCCO2	-26%	18µM*	-11%	-10%	34%	31	?	-10%	11%	8%	9%
CCC(=O)NNC(=S)NC(=O)c1ccc(C)cc1	-22%	18µM*	-5%	0%	-5%	5	?	-5%	23%	-1%	13%
O=C(O)CSc1nnc(NC(=O)CN2CCOCC2)s1	-2%	5µM*	1%	6%	-19%	-4	-5%	0%	3%	11%	11%
COc1ccc(NC(=S)N(CCCN2CCOCC2)C(C)c2cc3cccc(OC)c3o2)cc1 (stereo not given)	10%	11µM*	-6%	2%	-6%	1	?	0%	-2%	2%	5%
O=C(Nc1ccccc1Cl)Nc1ccccc1Cl	-7%	0%	0%	-5%	1%	-35	.	.	.	.	.
O=C(/C=C/c1ccco1)Nc1nc(-c2ccccn2)cs1	3%	18µM*	-26%	13µM*	67%	45	?	?	-13%	-10%	-7%
Cn1cnc([N+](=O)[O-])c1Sc1ncccc1N	-15%	18µM*	-3%	?	?	24	27%	3%	1%	6%	-18%
CC(C)(C)S(=O)(=O)N1C[C@@H]2CC(=O)C(CCO)=C2[C@H]1CCO	.	.	.	.	.	20	.	.	.	.	.
Cc1cc(C)n(-c2nnc(Nc3ccc(C)c(C)c3)c3ccccc23)n1	.	.	-12%	-9%	-5%	0	.	.	.	.	.

Source: PubChem
